Source: PubChem (National Center for Advancing Translational Sciences (NCATS))
ELG1 genotoxic – qHTS screen for small molecules that induce genotoxicity in human embryonic kidney (HEK293T) cells expressing luciferase-tagged ELG1; HEK293T ELG1-luciferase reporter, luminescence, 16 h; Potency, µM (series often up to 46 µM), for the others: at the highest dose activity change, positive = activation, most hits filed as activators; actives 1.3% (n = 330,000); AID 504466, 2011; note: % of control where 0% means no effect; nearly all actives have a fitted effect of over 60% in size
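Genotoxic stress is detected as increased luminescence from luciferase-tagged ELG1 in HEK293T cells, measured with ONE-Glo after a 16 hr treatment at 37 °C.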
Luc counter – Counterscreen for Luciferase (Kinase-Glo TM) Inhibition; Luciferin 4-monooxygenase (Photuris pensylvanica), Q27757; Kinase-Glo luciferase, ATP luminescence, 8 min; Potency, µM (top dose mostly 38.3 µM), without a hit: at the highest dose activity change, negative = inhibition, usual class: inhibitors; actives 0.28% (n = 200,000); AID 1379, 2008; note: % is set by controls: 0 for no effect and ±100 for the full control effect; nearly all actives have a fitted effect of over 60% in size
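Compounds were added to a substrate mix at pH 7.2 (50 mM imidazole, 10 uM ATP, within the enzyme's linear range), followed by Kinase-Glo detection reagent; luminescence was measured after 8 minutes at ambient temperature.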
SMN2 splice enh – qHTS Assay for Enhancers of SMN2 Splice Variant Expression. Potency, µM (series often up to 46.1 µM), for the others: at the top dose activity change, positive = activation, most hits filed as activators. actives 2.8% (n = 210,000). HEK293 SMN2-luciferase splicing reporter, luminescence, 30-36 h; note: % of control where 0% means no effect; nearly all actives have a fitted effect of over 55% in size
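HEK293 cells carry an SMN2 […]–luciferase reporter in which exon 7 inclusion puts luciferase in frame. Cells were plated 10-12 h before compound addition, then incubated 30-36 h at 37C. ONE-Glo luminescence was read; sodium butyrate at 4.5 mM final served as control.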
NPC1 promoter act – qHTS Assay for NPC1 Promoter Activators. Huh7 NPC1 promoter luciferase reporter, 24 h. Potency, µM (highest dose often 9.22 µM), for the others: top-dose activation, most hits filed as activators. actives 2.4% (n = 320,000). AID 485313, 2010; note: % of control where 0% means no effect; nearly all actives have a fitted effect of over 60% in size
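Huh7 reporter cells (NPC1 promoter driving luciferase) are dosed with compound for 24 h at 37 °C, 5% CO2; luciferase detection reagent is then added and luminescence measured after 10 min at ambient temperature.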
Rab9 promoter act – qHTS Assay for Rab9 Promoter Activators; Huh7 Rab9 promoter-luciferase reporter, luminescence, 24 h; Potency, µM (doses to about 9.22 µM), inactives show at the top dose activation, negative = inhibition, most hits filed as activators; AID 485297, 2010; actives 2.8% (n = 320,000); note: % of control where 0% means no effect; nearly all actives have a fitted effect of over 60% in size
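Luminescence from Amplite-detected luciferase (10 minutes, ambient) reports Rab9 promoter activation. Before that, stable Rab9-luciferase Huh7 cells (1500/well, reduced-serum OP-MEM I plus 10% FBS) were exposed to compound for 24 hours at 37C.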
FLuc counter – qHTS profiling assay for firefly luciferase inhibitor/activator using purifed enzyme and Km concentrations of substrates (counterscreen for miR-21 project); Potency, µM (series often up to 57.5 µM), inactives show top-dose activity change, negative = inhibition, hits mostly inhibitors; actives 6.9% (n = 360,000); purified FLuc, Km substrates, luminescence inhibition; AID 588342, 2011;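 note: plate controls were vehicle for no effect and reference inhibitor for full effect; nearly all actives have a fitted effect of over 55% in size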
Target sequence (P08659 whole entry, looked up): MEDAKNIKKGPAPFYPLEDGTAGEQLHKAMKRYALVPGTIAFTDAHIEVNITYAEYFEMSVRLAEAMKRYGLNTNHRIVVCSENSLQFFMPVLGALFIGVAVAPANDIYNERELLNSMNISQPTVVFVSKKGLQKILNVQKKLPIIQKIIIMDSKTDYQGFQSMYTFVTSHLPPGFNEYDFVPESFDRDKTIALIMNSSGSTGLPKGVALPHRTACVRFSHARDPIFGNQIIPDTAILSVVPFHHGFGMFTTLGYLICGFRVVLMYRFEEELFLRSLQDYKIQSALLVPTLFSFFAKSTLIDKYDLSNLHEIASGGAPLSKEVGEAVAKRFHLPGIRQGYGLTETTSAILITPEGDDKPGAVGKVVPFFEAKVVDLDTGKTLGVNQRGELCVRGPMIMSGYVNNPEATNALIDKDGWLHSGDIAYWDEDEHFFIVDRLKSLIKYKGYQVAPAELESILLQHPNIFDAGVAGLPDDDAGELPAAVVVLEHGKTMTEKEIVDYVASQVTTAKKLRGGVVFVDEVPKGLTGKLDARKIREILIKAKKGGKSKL
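Biochemical qHTS of compounds, final roughly 60 µM downward over six points, against 10 nM purified firefly luciferase using Km concentrations of substrates (10 uM D-luciferin, 10 uM ATP) in Tris acetate pH 7.5 buffer; luminescence output.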
* = called active by the depositor; ? = inconclusive; nt = no result shown; [ ] = remark or other dose. Rows were chosen to be rich in hits. Some 7.4% of all compounds tested hit in one or more screens of this group. Calls come from the whole dose curve; as a rule, active = well fitted curve in the direction sought with a large enough effect; inconclusive = small, poorly fitted or top-dose-only effect, or another doubt; inactive = no such curve, though single readings can be large; an effect the other way counts as inactive or inconclusive. Potency is the fitted concentration of half-maximal effect.

SMILES	ELG1 genotoxic	Luc counter	SMN2 splice enh	NPC1 promoter act	Rab9 promoter act	FLuc counter
O=C(NC(=O)c1ccccc1)Nc1ccc(Cl)cn1	1.5µM*	nt	nt	0.63µM*	1µM*	2.1µM*
O=C(Nc1ccc2c(c1)OCO2)N1CCOCC1	25%	-2%	nt	4%	19%	-13%
O=S(=O)(c1cccs1)N1CCN(Cc2nc3ccccc3s2)CC1	28%	1%	-38%	-2%	-2%	17µM*
COc1cc2nc(Nc3ccc(C)c(Cl)c3)nc(N)c2cc1OC	2%	nt	nt	-4%	-4%	21µM*
O=C(Nc1ccccc1F)c1ccc(OCc2ccccc2)cc1	?	-6%	22µM*	?	?	?
O=C(NCc1cccs1)Nc1ccc2c(c1)OCO2	?	-2%	14µM*	?	3.5µM*	17µM*
COc1ccc(NC(=O)Nc2cc(C(C)(C)C)on2)cc1OC	-9%	nt	nt	-3%	-8%	2%
COc1cc(-c2cc3nc(C)c(C)c(=O)n3[nH]2)cc(OC)c1OC	0%	-8%	-4%	0%	-6%	-5%
COc1ccc(OCC(=O)N/N=C2\CCCc3ccccc32)cc1	1%	nt	nt	8%	6%	19µM*
Cc1ccccc1-c1nnc(-c2ccc(Cl)cc2)o1	16µM*	-28%	nt	?	4µM*	6.7µM*
CC(C)c1ccc(NC(=O)c2ccc(F)c(S(=O)(=O)N3CCc4ccccc4C3)c2)cc1	nt	nt	nt	nt	nt	0%
CCC(NC(=O)Nc1cc(Cl)ccc1OC)c1c(-n2cccc2)sc2c1CCN(C)C2 (stereo not given)	nt	nt	nt	nt	nt	-14%
CCN(CC(=O)Nc1c(F)cccc1F)C(=O)/C=C/c1ccc(OCC#N)c(OC)c1	1%	nt	nt	0%	-6%	6%
Cn1ccnc1SCC(=O)Nc1sccc1C#N	3%	-3%	4%	2%	11%	-4%
CCN1CCc2c(sc(NC(=S)NC(=O)c3ccccc3)c2C#N)C1	3%	-1%	-1%	-2%	3%	-9%
O=C(CSc1nnnn1C1CCCC1)c1ccc2c(c1)OCCO2	15%	2%	21%	1.1µM*	0.63µM*	0.76µM*
NC(=O)N/N=C/c1ccccc1OC(=O)c1ccccc1Br	-8%	1%	-23%	-5%	-2%	27µM*
O=C(NCc1cccs1)c1noc2c1CCCCC2	18µM*	-1%	29%	?	?	?
O=C(/C=C/c1ccc(N2CCCCC2)c([N+](=O)[O-])c1)c1ccc(O)cc1	21µM*	-2%	-8%	?	?	4.8µM*
CC(C)NC(=O)c1cnc2sc(N3CCCCCC3)nn2c1=O	nt	nt	nt	nt	nt	4%
COc1ccc(C2c3c(n(C)c4ccccc34)C(=O)N2CC(=O)Nc2cccc(Cl)c2)cc1 (stereo not given)	nt	nt	nt	nt	nt	-12%
CCc1ccc(N2C(=O)C3C4C=CC(CC4)C3C2=O)cc1 (stereo not given)	9%	nt	nt	3%	19%	4.3µM*
CC1CCN(CC(=O)N2c3ccccc3Sc3cc4ccccc4cc32)CC1	nt	-5%[7.66 µM]	-11%[9.22 µM]	nt	nt	nt
CS/C(N)=N/N=C/c1cc(Br)cc(Br)c1O	3%	nt	nt	-1%	2%	27µM*
CCOc1ccc(C(=O)N/N=C/c2ccc(SC)cc2)cc1	7%	1%	?	2%	-4%	-8%
